HP1b chromo inh: HTS for Inhibitors of HP1-beta Chromodomain Interactions with Methylated Histone Tails; Chromobox protein homolog 1 (Homo sapiens), P83916; AlphaScreen HP1-beta / biotin-H3K9me3 peptide binding; Potency, µM (doses to about 114 µM), for the others: at the highest dose activity change, negative = inhibition, actives largely listed as inhibitors; 390,000 tested, 0.56% active; note: potency is the fitted concentration of half-maximal effect; nearly all actives have a fitted effect of over 70% in size
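AlphaScreen: HP1-beta (50 nM) preformed 30 min with biotin-H3(1-18)K9me3 peptide (50 nM) in PBS pH 7.4, 0.01% Tween-20. Compound added for 30 min at RT, then streptavidin donor/nickel chelate acceptor beads (10 ug/mL) for 30 min.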
Six1-Eya2 blk: qHTS Assay for Inhibitors of the Six1/Eya2 Interaction; Homeobox protein SIX1 (Homo sapiens) + Protein phosphatase EYA2 (Homo sapiens), …; AlphaScreen GST-Six1/His-Eya2 binding, biochemical; stronger effect = lower value; activity change, % (concentration not given with the values); 360,000 tested, 0.56% active; AID 651725, 2012; in the data active = activity change below about -65%; inconclusive = mostly about -30% to -63%; note: % is set by controls: 0 for no effect and ±100 for the full control effect
Target sequence (O00167 whole entry, looked up): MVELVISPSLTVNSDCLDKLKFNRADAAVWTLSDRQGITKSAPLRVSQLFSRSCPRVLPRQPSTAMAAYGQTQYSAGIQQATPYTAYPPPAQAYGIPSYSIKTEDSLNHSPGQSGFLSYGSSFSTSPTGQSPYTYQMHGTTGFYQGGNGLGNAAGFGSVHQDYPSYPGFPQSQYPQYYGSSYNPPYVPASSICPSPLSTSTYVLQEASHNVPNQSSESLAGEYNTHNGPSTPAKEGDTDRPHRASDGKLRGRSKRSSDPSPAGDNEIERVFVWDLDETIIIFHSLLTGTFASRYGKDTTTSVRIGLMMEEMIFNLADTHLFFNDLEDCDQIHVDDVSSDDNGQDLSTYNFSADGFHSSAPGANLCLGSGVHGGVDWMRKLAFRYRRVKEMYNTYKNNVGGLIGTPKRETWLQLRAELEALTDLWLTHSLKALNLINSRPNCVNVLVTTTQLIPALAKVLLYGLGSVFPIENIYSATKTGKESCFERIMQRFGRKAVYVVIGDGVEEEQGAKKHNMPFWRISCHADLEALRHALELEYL
Target sequence (Q15475 whole entry, looked up): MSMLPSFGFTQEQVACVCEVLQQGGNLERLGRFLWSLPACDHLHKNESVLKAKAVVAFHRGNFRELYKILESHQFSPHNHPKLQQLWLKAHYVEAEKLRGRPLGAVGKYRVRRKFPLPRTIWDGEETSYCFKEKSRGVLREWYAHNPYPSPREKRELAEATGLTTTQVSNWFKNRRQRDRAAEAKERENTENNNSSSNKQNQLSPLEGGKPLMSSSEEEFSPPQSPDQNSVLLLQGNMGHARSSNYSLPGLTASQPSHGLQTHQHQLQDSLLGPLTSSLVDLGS
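Compounds are tested against tagged Six1 and Eya2 proteins bridged by glutathione donor and nickel acceptor beads; after a one-hour incubation at 37 °C without light, AlphaScreen emission is recorded.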
BAZ2B block: qHTS Assay for Inhibitors of BAZ2B; Bromodomain adjacent to zinc finger domain protein 2B (Homo sapiens), Q9UIF8; AlphaScreen BAZ2B-H3K14Ac peptide displacement; Potency, µM (doses to about 114 µM), inactives show at the highest dose activity change, negative = inhibition, usual class: inhibitors; 360,000 tested, 4.4% active; note: potency is the fitted concentration of half-maximal effect; % is set by controls: 0 for no effect and ±100 for the full control effect; nearly all actives have a fitted effect of over 60% in size
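Inhibition is scored as reduced AlphaScreen emission. The BAZ2B/b-H3(5-23)K14Ac complex (50 nM each) in PBS pH 7.4, 0.01% Tween-20 meets compound (up to 110 uM) for 30 min at RT before bead addition.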
JMJD2A Tudor: qHTS Assay for Inhibitors of JMJD2A-Tudor Domain | Potency, µM (series often up to 114 µM), for inactives: at the top dose activity change, negative = inhibition, actives largely listed as inhibitors | AlphaScreen JMJD2A-Tudor / H3K4me3 peptide binding | 390,000 tested, 4.4% active | Lysine-specific demethylase 4A (Homo sapiens), O75164; note: potency is the fitted concentration of half-maximal effect; % is set by controls: 0 for no effect and ±100 for the full control effect; nearly all actives have a fitted effect of over 50% in size
G9a inh: qHTS Assay for Inhibitors of Histone Lysine Methyltransferase G9a. AID 504332, 2011. G9a H3K9 monomethylation, AlphaScreen, 2 h. Potency, µM (highest dose often 102 µM), without a hit: top-dose activity, negative = inhibition, hits mostly inhibitors. 350,000 tested, 8.8% active. Histone-lysine N-methyltransferase EHMT2 (Homo sapiens), Q96KQ7; note: potency is the fitted concentration of half-maximal effect; % is set by controls: 0 for no effect and ±100 for the full control effect; nearly all actives have a fitted effect of over 75% in size
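Using a bead-based AlphaScreen, monomethylated H3K9 product from 2 h room-temperature reactions (G9a 20 nM, peptide 500 nM, SAM 20 uM) was detected with 0.5 ug/mL rabbit anti-H3K9me1 antibody.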
CtBP-E1A blk: qHTS Assay for Inhibitors of the CtBP/E1A Interaction | CtBP / adenovirus E1A interaction (AlphaScreen) | AlphaScreen GST-E1A/His-CtBP binding, 1536-well; stronger effect = lower value | activity change, % (concentration not given with the values) | 340,000 tested, 0.49% active | AID 651724, 2012; in the data active = activity change below about -65%; inconclusive = mostly about -30% to -63%; note: % is set by controls: 0 for no effect and ±100 for the full control effect
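Homogeneous bead-based format: GST-tagged E1A captured on glutathione donor beads, His-tagged CtBP on nickel acceptor beads; compounds precede bead addition by 2 h at 37 °C.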
Active calls of the source: *; u = inconclusive; x = not tested or not shown; ! = not active in a repeat; [ ] = another dose, or the depositor's remark. In the library only some 10% were active in any assay of this set; here they are far more common. Unless noted, calls come from the whole dose curve; as a rule, active = well fitted inhibition curve with a large enough effect; inconclusive = small, poorly fitted or top-dose-only effect; inactive = no such curve, though single readings can be large or run the other way.

SMILES | HP1b chromo inh | Six1-Eya2 blk | BAZ2B block | JMJD2A Tudor | G9a inh | CtBP-E1A blk
COc1ccc(-c2ccc(=O)n(Cc3ccccc3)n2)cc1 | 37% | 10 | 8% | 1% | x | x
Nc1nc(CN2CCOCC2)cs1 | -6% | -2 | 1% | 22µM* | 24%[12.7 µM] | 3
CCc1cccc(C)c1NC(=O)c1cc(S(=O)(=O)N2CCOCC2)cn1C | 40% | x | -3% | -8% | u | x
COc1ccc(S(=O)(=O)Oc2ccc3c(c2)O/C(=C\c2cccnc2)C3=O)cc1 | -24% | 4 | u | u | 40µM* | 2
COc1cccc(/C=C/C(=O)c2c(O)cc(C)oc2=O)c1O | 12% | -9 | u | -23% | u | -3
Cc1ccc(C)c(NC(=O)Nc2nnc(N(CC(C)C)CC(C)C)s2)c1 | 39% | x | -15% | -10% | -32%[59 µM] | x
CC(/C=N/n1c(-c2cccnc2)n[nH]c1=S)=C\c1ccco1 | -33% | -14 | -35% | 4µM* | 1.3µM* | -14
Cc1ncoc1C(=O)N1CCc2c([nH]c3ccccc23)C1C(C)(C)C (stereo unspecified) | 19% | 0 | -28% | -22% | u | 4
Oc1ccc(-c2nc(-c3ccc(F)cc3)c(-c3ccncc3)[nH]2)cc1 | 10% | 3 | u | u | 13µM*! | 3
CCN(CC)c1ccc(NC(=O)CN2CCN(CC(=O)Nc3ccccc3OC)CC2)cc1 | u | -21 | u | 56µM* | 45µM* | x
COc1ccc(-c2nc3cnc(N4CCN(C)CC4)nc3n(CCc3ccccc3)c2=O)cc1 | x | x | x | x | 10%[0.501 µM] | x
COc1ccc(-n2c(SCC(=O)c3ccc(Cl)cc3)nc3c([nH]c4ccccc43)c2=O)cc1 | 19%[57 µM] | x | 1% | -8% | 5%[59 µM] | x
Cc1ccc2c(c1)c1c3n2CCN(CC(N)=O)C3CCC1 (stereo unspecified) | 21% | 0 | 24% | -6% | x | -8
CCC(C)Sc1cc(-c2nc3ccccn3c2NC2CCCCC2)ccc1OC (stereo unspecified) | 4% | -14 | u | 79µM* | 9%[2.33 µM] | -22
CCN(CC(=O)Nc1cccc(OC)c1)CC(=O)Nc1cccc2ccccc12 | 36% | -6 | -20% | -16% | 9%[2.33 µM] | 1
O=C(CC1(O)C(=O)N(C/C=C/c2ccccc2)c2ccccc21)c1ccccn1 (stereo unspecified) | -19% | -2 | -32% | u | 50µM* | 3
Cc1ccc[n+](Cc2ccc([N+](=O)[O-])cc2)c1 | 42% | 1 | -7% | 5% | u | 8
O=C(N/N=C/c1ccc(N2CCCCC2)o1)C(O)(c1ccccc1)c1ccccc1 | x | x | -28% | x | 13µM* | x
CCOC(=O)c1c(C)[nH]c(C)c1S(=O)(=O)N1CCC(C(=O)Nc2ccccn2)CC1 | 5% | x | -24% | -15% | -2%[59 µM] | x
Cc1ccc(CSCC(=O)Nc2cc(S(=O)(=O)N3CCOCC3)ccc2OC(C)C)cc1 | 43% | -15 | u | -10% | 50µM* | -1
O=C(c1ncn[nH]1)N1CCN(c2nc(-c3ccccc3)cs2)CC1 | -18% | u | -34% | -35% | u | u
Clc1ccc(OCCCCN2CCCCC2)cc1 | u | 7 | 50µM* | 1µM* | 10µM* | -1
CS(=O)(=O)c1ccc(Cl)c(NC(=O)COC(=O)CNC(=O)c2sc3ccccc3c2Cl)c1 | 11% | -4 | -9% | -9% | 4%[0.501 µM] | -11
COc1ccc([N+](=O)[O-])cc1N(CC(=O)NC(C(C)C)C(C)C)S(C)(=O)=O | 57% | 9 | -15% | -3%[11.4 µM] | -1% | x
NC(=O)c1ccc(NC(=O)COC(=O)c2ccc(Cl)nc2)cc1 | 24% | -5 | 1% | -3% | 7.9µM* | -8
SMILES | HP1b chromo inh | Six1-Eya2 blk | BAZ2B block | JMJD2A Tudor | G9a inh | CtBP-E1A blk
CSC1=NC2C(N1)N(C)C(=O)N2C (stereo unspecified) | 30% | 4 | 35µM* | -15% | 7.9µM* | 11
Cc1ccc(C)c(NC(=O)CCc2ccc(C)o2)c1 | 12% | 3 | u | -24% | x | x
CC(Oc1cccc(F)c1)C(=O)Nc1ccc(N2CCOCC2)cc1 (stereo unspecified) | 30% | -1 | -1% | -19% | u | -8
Cc1ccc(SCC(=O)OCC(=O)N(CCC#N)c2ccccc2)cc1C | 53% | -4 | 13% | u | 56µM* | 2
FC(F)(F)c1cccc(N2CCCCC2)c1 | x | 1 | x | x | x | 4
O=C(CN1CCCCCC1)Nc1ccccc1Cl | 59% | 14 | -3% | 3% | -2% | x
CC(=O)CCn1cc([N+](=O)[O-])nc1C | 27% | 8 | 22% | 4% | 29% | 1
COc1cccc2c1C(=O)c1c(O)c3c(c(O)c1C2=O)C[C@](O)(C(C)=O)C[C@H]3O[C@@H]1C[C@@H](N)[C@@H](O)[C@@H](C)O1 | -11% | -13 | 45µM* | u | u | -27
Cc1ccc(N2CC(C(=O)Nc3nnc(SCC(N)=O)s3)CC2=O)cc1 (stereo unspecified) | 38% | -1 | -8% | -15% | 40µM* | 5
COC(=O)[C@@]12C[C@@H](CC(=O)NCCCCc3ccccc3)C(=O)N(Cc3cccc4ccccc34)C1=CCC(C)(C)C2 | x | -10 | x | x | x | 1
Cc1cc(C(=O)COC(=O)c2ccc3c(c2)OCO3)c(C)n1CC1CCCO1 (stereo unspecified) | 44% | 2 | u | -3% | 50µM* | 0
O=C(O)/C=C/C(=O)N1CCN(c2ccc(F)cc2)CC1 | -13% | -11 | -25% | -73% | 50µM* | -10
Oc1nc(-c2ccc(Cl)cc2)n2ccncc12 | 37% | -5 | 79µM* | u | 14µM* | x
O=C(NCc1ccccc1Cl)c1ccc(Cn2c(=O)c3cccn3c3cccnc32)cc1 | 34% | x | -30% | -15% | -27%[59 µM] | x
Clc1ccc(-c2nnc(-c3cccnc3)o2)cc1 | 39% | 3 | 8% | -16% | 16% | 2
